Laboratory results reported in PubChem BioAssay (NCI).
Compounds without any hit were thinned out: in the full panel of roughly 83,000, 20% have a hit.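 Results are percent growth after 48 hours of single-concentration exposure. 100 means growth as in untreated cells, lower positive values show inhibition; negative values down to -100 show cell death.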 Activity calls are given as the source filed them. Rule for the calls: active = growth percent below 10; inactive = the rest.

How the values were obtained:
Assay in all cases: NCI-60 one-dose screen, 48 h (100 = growth as untreated, 0 = no growth, -100 = all killed)
Settings in all cases: 10 µM unless noted
HCT-15 colon = system: HCT-15 colon
HT29 colon = system: HT29 colon
SNB-75 CNS = system: SNB-75 CNS
SNB-19 CNS = system: SNB-19 CNS
U251 CNS = system: U251 CNS
PC-3 prostate = system: PC-3 prostate
SK-MEL-5 melanoma = system: SK-MEL-5 melanoma
UACC-62 melanoma = system: UACC-62 melanoma
LOX IMVI melanoma = system: LOX IMVI melanoma
SK-MEL-28 melanoma = system: SK-MEL-28 melanoma
SK-MEL-2 melanoma = system: SK-MEL-2 melanoma
EKVX NSCLC = system: EKVX NSCLC
SN12C renal = system: SN12C renal
UO-31 renal = system: UO-31 renal
ACHN renal = system: ACHN renal
CAKI-1 renal = system: CAKI-1 renal
A498 renal = system: A498 renal
CCRF-CEM leukemia = system: CCRF-CEM leukemia
MOLT-4 leukemia = system: MOLT-4 leukemia
TK-10 renal = system: TK-10 renal

Measured: growth

Nc1ncc(-c2ccc3ncnc(N4CCc5cc(F)c(F)cc54)c3c2)cn1
inactive: HCT-15 colon 23.1% | HT29 colon 33.1% | SNB-75 CNS 27.3% | SNB-19 CNS 43.1% | U251 CNS 41.2% | PC-3 prostate 17.7% | SK-MEL-5 melanoma 16.2% | LOX IMVI melanoma 11.1% | SK-MEL-28 melanoma 33.2% | SK-MEL-2 melanoma 33.2% | EKVX NSCLC 18.7% | SN12C renal 25.1% | ACHN renal 19.5% | CAKI-1 renal 15.3% | CCRF-CEM leukemia 24.2%
active: UACC-62 melanoma 9.67% | UO-31 renal 8.51% | A498 renal -42.9% | MOLT-4 leukemia 8.56%

C=C=COc1cccc(/C(N)=N/C(N)=N/c2nc3ccccc3s2)c1
inactive: HCT-15 colon 83.6% | HT29 colon 107% | SNB-75 CNS 85.6% | SNB-19 CNS 97.5% | U251 CNS 80.5% | PC-3 prostate 30.3% | SK-MEL-5 melanoma 98.5% | UACC-62 melanoma 94.2% | LOX IMVI melanoma 37.7% | SK-MEL-28 melanoma 64% | EKVX NSCLC 55.8% | SN12C renal 66.7% | UO-31 renal 31.2% | TK-10 renal 133% | ACHN renal 79.7% | CAKI-1 renal 36.9% | A498 renal 79.7% | CCRF-CEM leukemia 32% | MOLT-4 leukemia 47.4%

CCNC(=O)N1CCc2cc(OC)c(OCCc3ccc(OC)nc3)cc2C1c1ccc(OC)cc1C (stereo not drawn)
inactive: HCT-15 colon 14% | SNB-75 CNS 25.9% | SNB-19 CNS 34.5% | U251 CNS 26.2% | PC-3 prostate 37.8% | SK-MEL-5 melanoma 23.6% | UACC-62 melanoma 22.7% | SK-MEL-28 melanoma 43.9% | EKVX NSCLC 61.8% | SN12C renal 44.8% | UO-31 renal 40.3% | TK-10 renal 59.9% | ACHN renal 32.2% | CAKI-1 renal 33.7% | A498 renal 14.1% | CCRF-CEM leukemia 39.3% | MOLT-4 leukemia 25.8%
active: HT29 colon 5.66% | LOX IMVI melanoma 7.09%

COc1cccc(O)c1/C=C(/C)c1ccc2c(OC)cccc2[o+]1
inactive: HCT-15 colon 95.1% | HT29 colon 118% | SNB-75 CNS 97.1% | SNB-19 CNS 103% | U251 CNS 106% | PC-3 prostate 97.5% | SK-MEL-5 melanoma 105% | UACC-62 melanoma 93.7% | LOX IMVI melanoma 83.9% | SK-MEL-28 melanoma 101% | SK-MEL-2 melanoma 107% | EKVX NSCLC 96.5% | SN12C renal 99.5% | UO-31 renal 79.7% | ACHN renal 98.9% | CAKI-1 renal 90.3% | A498 renal 95.7% | CCRF-CEM leukemia 106% | MOLT-4 leukemia 107%

CC1(C)[C@@H](O)CC[C@]2(C)[C@H]3CC[C@@H]4[C@H]5[C@H](C(=O)/C=C\c6ccccn6)CC[C@]5(O)CC[C@@]4(C)[C@]3(C)CC[C@@H]12
inactive: HCT-15 colon 15% | HT29 colon 28% | SNB-75 CNS 26.2% | SNB-19 CNS 48.3% | U251 CNS 37.7% | PC-3 prostate 39.9% | SK-MEL-5 melanoma 54.1% | UACC-62 melanoma 41.7% | SK-MEL-28 melanoma 51.4% | EKVX NSCLC 42.5% | SN12C renal 50.5% | UO-31 renal 50.8% | TK-10 renal 77.5% | ACHN renal 32.6% | CAKI-1 renal 33.9% | A498 renal 22%
active: LOX IMVI melanoma -21.8% | CCRF-CEM leukemia -0.82% | MOLT-4 leukemia -8.46%

NC/C(=C/F)COc1ccc2nc(NCc3cccnc3)oc2c1
inactive: HCT-15 colon 109% | HT29 colon 112% | SNB-75 CNS 63.1% | SNB-19 CNS 105% | U251 CNS 105% | PC-3 prostate 104% | SK-MEL-5 melanoma 99.5% | UACC-62 melanoma 101% | LOX IMVI melanoma 98% | SK-MEL-28 melanoma 110% | EKVX NSCLC 68.5% | SN12C renal 86.3% | UO-31 renal 62.1% | TK-10 renal 74.7% | ACHN renal 100% | CAKI-1 renal 69.8% | A498 renal 50.5% | CCRF-CEM leukemia 99.9% | MOLT-4 leukemia 106%

CCCCCc1ccc(S(=O)(=O)Nc2cccc(-c3csc(NC(=O)CCCCCN4CCN(CCO)CC4)n3)c2)cc1
inactive: HCT-15 colon 43.1% | HT29 colon 11.4% | SNB-75 CNS 98.5% | SNB-19 CNS 85.9% | U251 CNS 65.8% | PC-3 prostate 68.1% | SK-MEL-5 melanoma 66.1% | UACC-62 melanoma 87.6% | SK-MEL-28 melanoma 71.1% | SK-MEL-2 melanoma 105% | EKVX NSCLC 81% | SN12C renal 85.2% | UO-31 renal 88.4% | ACHN renal 99.4% | CAKI-1 renal 95.3% | A498 renal 76.8% | CCRF-CEM leukemia 46.7% | MOLT-4 leukemia 14.7%
active: LOX IMVI melanoma -60.3%

CCCSc1nc(Nc2ccc(/C(C)=N\NC(N)=S)cc2)c(C#N)c(-c2ccccc2)n1
inactive: HCT-15 colon 66% | HT29 colon 60.3% | SNB-75 CNS 141% | SNB-19 CNS 83.1% | U251 CNS 73.1% | PC-3 prostate 79.9% | SK-MEL-5 melanoma 80.2% | UACC-62 melanoma 97.1% | LOX IMVI melanoma 46.1% | SK-MEL-28 melanoma 84.6% | SK-MEL-2 melanoma 87.9% | EKVX NSCLC 74.4% | SN12C renal 77.9% | UO-31 renal 46.9% | ACHN renal 35.4% | CAKI-1 renal 48.1% | A498 renal 102% | CCRF-CEM leukemia 69.3% | MOLT-4 leukemia 52.8%

COC(=O)c1ccc(NC2=C/C(=N/S(=O)(=O)c3ccc(C(=O)O)cc3)c3ccccc3C2=O)cc1
active: U251 CNS 2.7% | SK-MEL-5 melanoma -35.6% | UACC-62 melanoma -24.1% | LOX IMVI melanoma -65% | SK-MEL-28 melanoma -32.6% | SK-MEL-2 melanoma 4.1% | SN12C renal -71.3% | UO-31 renal -1.04% | ACHN renal -11.2% | CCRF-CEM leukemia 4.48% | MOLT-4 leukemia -15%
inactive: HCT-15 colon 61.7% | HT29 colon 112% | SNB-75 CNS 172% | SNB-19 CNS 88.6% | PC-3 prostate 16.6% | EKVX NSCLC 88.3% | CAKI-1 renal 20.4% | A498 renal 119%

Nc1ncc(-c2ccc3ncnc(Nc4cccc(Cl)c4F)c3c2)cn1
inactive: HCT-15 colon 56.4% | HT29 colon 78.9% | SNB-75 CNS 53.2% | SNB-19 CNS 59.4% | U251 CNS 67.9% | PC-3 prostate 61% | SK-MEL-5 melanoma 63.6% | UACC-62 melanoma 38.9% | LOX IMVI melanoma 77.4% | SK-MEL-28 melanoma 65.2% | SK-MEL-2 melanoma 95.3% | EKVX NSCLC 11.7% | SN12C renal 50.9% | UO-31 renal 34.6% | ACHN renal 25.3% | CAKI-1 renal 38% | CCRF-CEM leukemia 65.6% | MOLT-4 leukemia 72.3%
active: A498 renal -10.7%

COc1cc(-c2nnc(SCc3ccc(O)c4ncccc34)n2-c2ccccc2)cc(OC)c1OC
active: SNB-75 CNS -6.25% | SNB-19 CNS 9.25% | U251 CNS 4.28% | SK-MEL-5 melanoma -62.4% | UACC-62 melanoma -37.4% | LOX IMVI melanoma -22.2% | EKVX NSCLC 4.34% | SN12C renal 8.79% | UO-31 renal -30.2% | ACHN renal 4.84% | CAKI-1 renal 1.72% | A498 renal 1.54% | CCRF-CEM leukemia 5.95% | MOLT-4 leukemia 4.98%
inactive: HCT-15 colon 12.8% | HT29 colon 16.7% | PC-3 prostate 15.4% | SK-MEL-28 melanoma 17.9% | TK-10 renal 15.2%

Nc1ccccc1NC(=O)c1ccc(NC(=O)C/C=C/c2cccnc2)cc1
inactive: HCT-15 colon 30.2% | HT29 colon 18.1% | SNB-75 CNS 44.6% | SNB-19 CNS 39.4% | U251 CNS 21.5% | PC-3 prostate 36.9% | SK-MEL-5 melanoma 12.3% | UACC-62 melanoma 15% | LOX IMVI melanoma 20.3% | EKVX NSCLC 61.3% | SN12C renal 29.1% | UO-31 renal 17.6% | TK-10 renal 28.9% | ACHN renal 47.1% | CAKI-1 renal 45.1% | CCRF-CEM leukemia 22.5% | MOLT-4 leukemia 31.1%
active: SK-MEL-28 melanoma 0.0488% | A498 renal -16.4%

c1n[nH]cc1-c1nc2ccc3[nH]ncc3c2c2c1CCCC2
active: SNB-75 CNS 7.62% | UACC-62 melanoma -0.281% | CAKI-1 renal 0.509% | A498 renal -14.2%
inactive: HCT-15 colon 12.7% | HT29 colon 24% | SNB-19 CNS 23.1% | U251 CNS 30.1% | PC-3 prostate 23.1% | SK-MEL-5 melanoma 16.1% | LOX IMVI melanoma 18.8% | SK-MEL-28 melanoma 18.3% | EKVX NSCLC 42.1% | SN12C renal 15.1% | UO-31 renal 11.9% | TK-10 renal 15.1% | ACHN renal 10.8% | CCRF-CEM leukemia 28.1% | MOLT-4 leukemia 24.6%

Cn1ccnc1C(=O)/C=C/c1ccc(NC(=O)c2c(F)c(F)c(F)c(F)c2F)cc1
inactive: HCT-15 colon 85.9% | HT29 colon 112% | SNB-75 CNS 103% | SNB-19 CNS 98.3% | U251 CNS 99% | PC-3 prostate 100% | SK-MEL-5 melanoma 91.2% | UACC-62 melanoma 97.2% | LOX IMVI melanoma 81.6% | SK-MEL-28 melanoma 105% | SK-MEL-2 melanoma 112% | EKVX NSCLC 99.7% | SN12C renal 101% | UO-31 renal 79.7% | ACHN renal 101% | CAKI-1 renal 107% | A498 renal 113% | CCRF-CEM leukemia 86% | MOLT-4 leukemia 85.2%

O=S(=O)(NCCNc1nccc(-n2cnc3ccccc32)n1)c1ccc(Br)cc1
inactive: HCT-15 colon 95.7% | HT29 colon 97.2% | SNB-75 CNS 74.1% | SNB-19 CNS 101% | U251 CNS 98.6% | PC-3 prostate 93.8% | SK-MEL-5 melanoma 89.1% | UACC-62 melanoma 82.8% | LOX IMVI melanoma 99.1% | SK-MEL-28 melanoma 108% | EKVX NSCLC 83.4% | SN12C renal 91.5% | UO-31 renal 79.8% | TK-10 renal 103% | ACHN renal 93.6% | CAKI-1 renal 81.5% | A498 renal 76.3% | CCRF-CEM leukemia 101% | MOLT-4 leukemia 95.9%

Nc1nc(Nc2ccccc2SSc2ccccc2Nc2nc(N)nc(-c3cccc(Br)c3)n2)nc(-c2cccc(Br)c2)n1
inactive: HCT-15 colon 50.8% | HT29 colon 108% | SNB-75 CNS 53.9% | SNB-19 CNS 25.4% | PC-3 prostate 34.7% | SK-MEL-5 melanoma 91.2% | UACC-62 melanoma 88.3% | SK-MEL-28 melanoma 98.9% | EKVX NSCLC 42.8% | SN12C renal 63.7% | TK-10 renal 104% | ACHN renal 50.1% | CAKI-1 renal 21.6% | A498 renal 72% | MOLT-4 leukemia 52%
active: U251 CNS -43.9% | LOX IMVI melanoma -62.1% | UO-31 renal -7.87%
